Screening data as filed in PubChem.
An excerpt weighted towards active compounds, which were near 21% of everything screened.
Shiga toxin inh: blocks Shiga toxin action in Vero cells; Vero cells, Shiga toxin protein synthesis inhibition reporter; inhibition, % at 38.7 µM; actives 9.2% (n = 290,000); in the data active means inhibition mostly above about 28%, no sharp cut-off; inactive means mostly below about 43%
CHX counter: affects cycloheximide protein synthesis inhibition readout, counter-screen | cell reporter, cycloheximide protein synthesis inhibition counterscreen | max response, % | actives 12% (n = 300,000); in the data active means max response mostly above about 13%, no sharp cut-off; inactive means mostly below about 14%; further: read at 38.3 µM for the half of the compounds with a filed dose
Pf growth 48h: P. falciparum growth inhibition at 48 hours (one generation) | Potency, µM (doses to about 28.7 µM), hits mostly inhibitors | P. falciparum luciferase growth in erythrocytes, 48 h | actives 5.9% (n = 310,000) | AID 504832
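Compounds are pin-transferred into medium, infected erythrocytes (2% hematocrit, 0.1% parasitemia final) are added, and plates sit one parasite generation at 37 C in 5% CO2. Detection reagent is then added and luminescence measured.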
NS1 inh: blocks influenza NS1 protein function | actives 0.4% (n = 270,000) | Potency, µM (highest dose often 46.1 µM) | AID 2326; calls by dose curve; further: actives are rising curves; nearly all actives have a fitted effect of over 50% in size
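In this qHTS, NS1 from influenza A is expressed in budding yeast, where it slows growth. Cells are switched from glucose to 2% galactose medium (pH 6.0, -URA), treated with compound, and growth recovery is read at OD600.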
Giardia FBPA inh: inhibitors of Giardia lamblia fructose-1,6-bisphosphate aldolase; purified Giardia FBPA; Potency, µM (titrated, usually from 59.6 µM), usual class: inhibitors; actives 0.71% (n = 290,000); AID 2451; further: nearly all actives have a fitted effect of over 55% in size
Target sequence (A8B2U2 whole entry, looked up): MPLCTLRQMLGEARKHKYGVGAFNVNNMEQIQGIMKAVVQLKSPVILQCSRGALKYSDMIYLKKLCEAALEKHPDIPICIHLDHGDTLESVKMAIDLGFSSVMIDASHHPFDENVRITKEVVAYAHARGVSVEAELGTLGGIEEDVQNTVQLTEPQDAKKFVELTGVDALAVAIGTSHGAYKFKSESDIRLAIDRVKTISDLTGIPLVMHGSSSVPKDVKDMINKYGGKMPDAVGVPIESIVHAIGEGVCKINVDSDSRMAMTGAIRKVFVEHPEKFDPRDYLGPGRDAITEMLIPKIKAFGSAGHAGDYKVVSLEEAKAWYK
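40 nM FBPA preincubated 10 min at RT with compound (up to 57.5 uM final), then substrate plus GAPDH/TPI/NAD/arsenate coupling and diaphorase/resazurin added. Fluorescence read after 20 min at RT, 525/598 nm.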
Pf growth 96h: inhibits malaria parasite growth, 96 h; P. falciparum luciferase reporter growth, 96 h; actives 6.9% (n = 320,000); Potency, µM (series often up to 28.7 µM), most hits filed as inhibitors
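Parasite growth measured via integrated firefly luciferase reporter in P. falciparum. Infected erythrocytes at 2% hematocrit, 0.05% parasitemia final were treated 96 hours at 37 C under 5% CO2, and luminescence was read.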
A number is an active result; - = inactive; ? = inconclusive; . = no result given; ! = not active in a repeat; [ ] = remark or other dose. Unless noted, the call rests on the fitted dose curve; in most records, active means well fitted curve in the direction sought with a large enough effect; inconclusive means small, poorly fitted or top-dose-only effect, or another doubt; inactive means no such curve, though single readings can be large; an effect the other way counts as inactive or inconclusive.

SMILES | Shiga toxin inh | CHX counter | Pf growth 48h | NS1 inh | Giardia FBPA inh | Pf growth 96h
CC(=O)Oc1ccccc1C(=O)Nc1ccccc1C(=O)N1CCCCC1 | - | - | ? | - | - | ?
Cc1csc(NC(=O)CSC2=NS(=O)(=O)c3cc(F)ccc3N2)n1 | . | . | - | . | . | -
CCc1c(C(=O)NNC(=O)Nc2ccc3c(c2)OCO3)csc1C | - | 38.3 | - | - | . | -
CCOc1cc(-c2nc(-c3ccncc3)no2)cc(OCC)c1OCC | - | - | - | - | - | -
CC(=O)c1ccc(Sc2ccccc2)cc1 | - | - | - | - | - | -
Cc1cc(C)cc(-c2nc(-c3ccncc3)no2)c1 | - | 11 | . | - | - | ?
Cc1ccc(-c2cc(-c3cccc(F)c3)n[nH]2)c(O)c1 | 75.6 | 31.1 | ? | - | - | .
O=C(O)c1ccc(Nc2nc(-c3cccnc3)nc3ccccc23)cc1 | - | - | - | - | - | -
COc1ccc(N(CC(=O)Nc2ccc3c(c2)OCO3)S(=O)(=O)c2ccc(C)cc2)cc1OC | - | - | ? | - | - | ?
Cc1cccc(C)c1NC(=O)CN1C(=O)S/C(=C\c2cccn2C)C1=O | - | - | - | - | - | -
CC(C)CC(NC(N)=O)C(=O)NCc1ccc(Cl)cc1 (centres undefined) | - | - | - | . | - | -
CC(OC(=O)c1cc(S(=O)(=O)N2CCOCC2)ccc1F)C(=O)NCc1ccc2c(c1)OCO2 (centres undefined) | . | . | - | . | . | -
OCCN(CCO)c1nc(N2CCCCC2)c2nc(N(CCO)CCO)nc(N3CCCCC3)c2n1 | - | - | 2.08µM | - | - | 3.29µM
COc1ccc(NC(=O)C/C(C)=N/NC(=O)C2CCCCC2)c([N+](=O)[O-])c1 | - | - | - | - | - | 10µM
CCOc1cccc2sc(N(CCCN(C)C)C(=O)c3ccc(C(=O)c4ccccc4)cc3)nc12 | - | - | ? | - | - | 10µM
CC1CCCCC1NC(=O)CN1C(=O)NC(C)(c2cccc(Br)c2)C1=O (centres undefined) | . | . | - | . | . | -
CC(Sc1nnc(Cc2cccs2)n1C1CC1)C(=O)NC1CCS(=O)(=O)C1 (centres undefined) | . | . | ? | . | . | -
COc1ccc(-c2noc(-c3ccc(Br)o3)n2)cc1 | 69.4 | 29.9 | - | - | - | -
c1ccc(Nc2nc(CSc3ncn[nH]3)cs2)cc1 | 68.1 | 43.5 | - | . | - | -
Cc1ccc(-n2ncc3c2CC(C)(C)CC3NC(=O)CCn2cncn2)cc1 (centres undefined) | - | - | - | - | . | 10µM
C=CCn1cc(C(=O)N2CCN(c3ccccc3)CC2)c(=O)c2cc(S(=O)(=O)N3CCCC3)ccc21 | - | - | ? | - | . | -
O=C(COc1ccc(F)cc1Cl)NC1CCCCCC1 | . | . | - | . | . | -
O=C(Oc1ccccc1)c1ccc(NC(=O)c2ccco2)cc1 | 100.0 | 52.8 | ? | - | - | -
CCCCSc1ncc(C(=O)OCC)c(N)n1 | 67.8 | 46.2 | - | - | - | ?
COc1cccc(N/C(SC)=C(/C#N)C(=O)NCc2cccs2)c1 | - | - | - | . | - | -
SMILES | Shiga toxin inh | CHX counter | Pf growth 48h | NS1 inh | Giardia FBPA inh | Pf growth 96h
CCOC(=O)c1nn(-c2ccc(F)cc2)c(=O)cc1OCC(=O)Nc1ccc(F)c(F)c1 | . | . | - | . | . | -
CCSc1ncc(/C=N/Nc2ccc(F)cc2)n1C | 52.4 | 30.5 | ? | - | - | ?
CCOc1ccc(C2OC(=O)Cc3cc(OC)c(OC)cc32)cc1 (centres undefined) | - | - | ? | - | - | 1.17µM
Cn1cccc1CNCCc1ccccc1 | - | - | - | - | . | -
COc1ccc(-c2nc(-c3ccc(Br)o3)no2)cc1 | 63.9 | 28.5 | . | - | - | -
O=[N+]([O-])c1cccc(-c2ccc(SCc3ccccn3)nn2)c1 | 56.4 | 36.5 | - | . | - | -
CCOC(=O)c1csc(NC(=O)C2CCCCC2)n1 | 58.9 | 26.5 | - | - | - | -
CCc1ccc(CNc2ccc3c(c2)ncn3CC)cc1 | 85.9 | 52.7 | - | - | - | -
